# Assay outcomes deposited in PubChem BioAssay by The Scripps Research Institute Molecular Screening Center.
# A selection: hits, their analogues and other compounds. The true share with any hit is near 1.3%.
# IDE inh: inhibits human insulin-degrading enzyme in HEK cells; FAbetaB cleavage, fluorescence polarization; inhibition, % at 5.59 µM; actives 0.41% (n = 320,000); AID 434962;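 active means percent inhibition above the average of all tested compounds plus 3 SD, set per screening campaign, cut at about 16% in these data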;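 further: IDE supplied by intact live HEK cells; FP after avidin binding of uncleaved biotin substrate so inhibition keeps polarization high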
# Target sequence (P14735 whole entry, looked up): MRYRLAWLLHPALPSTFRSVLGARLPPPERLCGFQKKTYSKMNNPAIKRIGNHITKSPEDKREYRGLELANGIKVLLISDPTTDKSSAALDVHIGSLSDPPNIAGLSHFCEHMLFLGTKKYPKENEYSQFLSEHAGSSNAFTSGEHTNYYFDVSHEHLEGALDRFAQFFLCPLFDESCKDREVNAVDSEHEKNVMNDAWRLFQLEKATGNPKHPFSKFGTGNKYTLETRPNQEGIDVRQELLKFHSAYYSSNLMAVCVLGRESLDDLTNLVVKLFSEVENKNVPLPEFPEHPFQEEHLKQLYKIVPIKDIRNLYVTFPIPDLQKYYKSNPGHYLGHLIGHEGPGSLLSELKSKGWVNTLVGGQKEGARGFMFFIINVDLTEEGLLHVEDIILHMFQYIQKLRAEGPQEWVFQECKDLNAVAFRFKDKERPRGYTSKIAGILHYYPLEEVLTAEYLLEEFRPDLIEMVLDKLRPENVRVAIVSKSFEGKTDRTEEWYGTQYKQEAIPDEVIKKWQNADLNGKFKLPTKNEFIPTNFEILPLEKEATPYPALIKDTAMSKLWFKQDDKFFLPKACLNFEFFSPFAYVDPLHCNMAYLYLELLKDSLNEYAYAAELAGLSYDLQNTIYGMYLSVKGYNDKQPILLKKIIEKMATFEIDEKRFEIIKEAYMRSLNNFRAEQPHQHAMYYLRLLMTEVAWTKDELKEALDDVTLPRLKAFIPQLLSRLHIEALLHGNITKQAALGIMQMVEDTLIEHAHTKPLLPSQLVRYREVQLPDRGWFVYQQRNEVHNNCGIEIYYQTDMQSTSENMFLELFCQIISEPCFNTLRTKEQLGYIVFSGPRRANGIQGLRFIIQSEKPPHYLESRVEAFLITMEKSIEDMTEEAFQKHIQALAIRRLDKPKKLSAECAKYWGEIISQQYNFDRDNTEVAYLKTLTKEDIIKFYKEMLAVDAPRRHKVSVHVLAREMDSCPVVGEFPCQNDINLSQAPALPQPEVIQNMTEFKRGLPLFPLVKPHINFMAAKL
# PKA-R2B act: activators of human PKA-R2B complex; PKA-R2B holoenzyme dissociation, Cy5-IP20 fluorescence polarization; R2B truncated from residue 108, S112A mutant; 0% DMSO only, 100% 113 µM cGMP; activation, % at 11.4 µM; actives 0.079% (n = 340,000);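 active means activation above a cutoff set at the mean over all compounds plus 3 SD, cut at about 18% in these data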;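 further: higher means more holoenzyme dissociation and a rise in polarization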
# Rin1 Abl inh: human Rin1-Abl interaction inhibition; P00519+Q13671; TR-FRET Rin1/Abl binding, biochemical; inhibition, % at 7.35 µM; actives 0.4% (n = 360,000); AID 588664; in the data active means inhibition above about 5%, passing the limit was not always enough
# IDE act: activators of human insulin-degrading enzyme in cells. HEK cells, FAbeta-B cleavage, fluorescence polarization; 0% vehicle, 100% cell-free pure enzyme wells. AID 493087. P14735. actives 0.073% (n = 340,000). activation, % at 5.96 µM;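 active means activation above the mean of all tested compounds plus 3 SD, set per screening campaign, cut at about 17% in these data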
# E coli Lon inh: inhibits E. coli Lon protease; P0A9M0; actives 0.42% (n = 360,000); purified E. coli Lon protease, fluorescence polarization; inhibition, % at 7.94 µM; in the data active means inhibition above about 13%, passing the limit was not always enough
# PKA-R1A act: activates the PKA-R1A holoenzyme complex | P00514+P68181 | PKA-R1A dissociation, Cy5-IP20 fluorescence polarization; scaled: DMSO 0%, 113 µM cGMP 100% | activation, % at 11.4 µM | actives 0.083% (n = 340,000) | AID 504707;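 active means percent activation above the mean of all tested compounds plus 3 SD, cut at about 19% in these data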;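 further: higher means more PKAc released from R1A so a rise in polarization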
# Rin1 Abl conf: confirmation of inhibitors of human Rin1-Abl interaction; inhibition, % at 7.35 µM; actives 49% (n = 1,300); TR-FRET Rin1-Abl binding, purified proteins; shares compounds with Rin1 Abl inh
# GFP quench-1: quenches GFP fluorescence, counter-screen for Rin1-Abl inhibitors. shares compounds with Rin1 Abl inh. inhibitors/quenchers counterscreen. inhibition, % at 6.75 µM. actives 8.5% (n = 1,300);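 further: ABL1-eGFP fusion protein alone without its partner RIN1-SBP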
# GFP quench DR: counter-screen for Rin1-Abl inhibitors: GFP quenchers, dose response; shares compounds with Rin1 Abl inh; GFP fluorescence interference/quenching counterscreen; IC50, µM; 230 tested, under 10 active; AID 602182; call rule not given here;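 further: ABL1-eGFP fusion protein alone without its RIN1 binding partner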
# GFP quench-2: quenches GFP fluorescence in Rin1-Abl counterscreen; 25 tested, under 10 active; GFP fluorescence quenching counterscreen, biochemical; shares compounds with Rin1 Abl inh; IC50, µM; call rule not given here
# A number is an active result; 0 = inactive; - = no result given. Unless noted, no stated cut-off is given here; in the data, active means inhibition above about 6.5%; inactive means the rest.
SMILES,IDE inh,PKA-R2B act,Rin1 Abl inh,IDE act,E coli Lon inh,PKA-R1A act,Rin1 Abl conf,GFP quench-1,others
O=C(Cc1ccc(NC(=O)C2CCN(C(=O)C3CCCC3)CC2)cc1)Nc1cccc(C(=O)N2CCCCC2)c1,-,0,17,0,0,0,17,0,GFP quench DR=0
COc1ccc(CCNc2cc(=O)[nH]c(N)n2)cc1,0,0,23.9,0,0,0,52.2,0,GFP quench DR=0;GFP quench-2=0
CCc1cc(=O)oc2cc3occ(C)c3cc12,0,0,10.9,0,0,0,0,0,
Cc1ccc(/C=N/n2c(-c3ccco3)n[nH]c2=S)cc1,0,0,0,0,0,0,-,-,
CCn1c(CNC(=O)c2ccccc2)nc2ccccc21,0,0,0,0,0,0,-,-,
CCOC(=O)N1CCC(Nc2cc(C)nc3c(-c4ccccc4OC)c(C)nn23)CC1,0,0,6.2,0,0,0,0,0,
CN1CC2(C(=O)c3ccccc3)CN(C)CC(C(=O)c3ccccc3)(C1)C2,0,0,0,0,0,0,-,-,
CC(=O)NC(c1cccs1)c1cc(F)c2cccnc2c1O (stereo unspecified),0,0,17,0,0,0,13,0,
COc1ccc(C(C(=O)NCc2ccccc2)N(C(=O)c2snc(C(N)=O)c2N)c2ccccc2OC)cc1 (stereo unspecified),0,0,12.2,0,0,0,13.5,0,
C#CCOC(=O)CCCC(=O)NCCCCCCCC,0,0,6.6,0,0,0,0,0,
CCC1C(=O)NCCN1C(=O)c1ccc(OC)c(OC2CCN(C(C)=O)CC2)c1 (stereo unspecified),0,0,8.4,0,0,0,0,0,
CCN(CC(=O)Nc1ccc(NC(C)=O)cc1)C(=O)c1ccc(Sc2nncn2C)c([N+](=O)[O-])c1,-,0,9.7,-,0,0,0,0,
Clc1ccccc1-c1cccc2nccn12,-,-,0,-,0,-,-,-,
O=C1C(=Cc2ccco2)CCCC1=Cc1ccco1,-,0,0,0,0,0,-,-,
CCOP(=O)(OCC)c1nc(-c2ccc(Cl)cc2Cl)oc1N1CCCCC1,0,0,0,0,0,0,-,-,
CC(=O)c1ccc(OCCCC(=O)N2CCN(S(=O)(=O)c3ccc(C)cc3C)CC2)cc1,0,0,7.5,0,0,0,0,0,
COCCCNc1nc2ccccc2nc1NS(=O)(=O)c1cccs1,0,0,14,0,0,0,0,0,
CCOC(=O)c1cnc(-n2[nH]c(C)cc2=O)[nH]c1=O,0,-,14.1,-,0,-,8.6,7.8,
O=C(COc1ccc(Cl)cc1Cl)OCC(=O)c1ccc[nH]1,0,0,0,0,0,0,-,-,
COc1ccccc1C(c1nnnn1C(C)(C)C)N1CCCCCC1 (stereo unspecified),0,0,0,0,0,0,-,-,
Cc1cccc2nc(CSc3nc4ccccc4[nH]3)cn12,0,0,0,0,0,0,-,-,
COc1cc(N)c2ncccc2c1Br,-,0,13.4,0,0,0,0,0,
CN(Cc1ccccn1)C(=O)c1cc(COc2ccc(F)cc2Cl)on1,-,0,0,-,0,0,-,-,
Cc1ncc(CN2CCCC(C(=O)Nc3ccc(-c4ccco4)cc3)C2)cn1 (stereo unspecified),0,0,15.5,0,0,0,10.2,0,
